# Assay results: PubChem BioAssay AID2449 (National Center for Advancing Translational Sciences (NCATS), 2010)
# The other results are listed elsewhere or left out. Inconclusive results are not listed. Active and inactive are the calls of the source. Calls follow the shape of the full dose curve.
# Target: Peroxisome proliferator-activated receptor gamma (Homo sapiens) (UniProt P37231)
# Assay: PPAR gamma Selectivity Assay For Inhibitors of the Interaction of Thyroid Hormone Receptor and Steroid Receptor Coregulator 2
# Details: PPARg LBD / Texas Red DRIP-2 peptide, fluorescence polarization, 3 h
# Source text: NIH Molecular Libraries Probe Production Network [MLPCN] NIH Chemical Genomics Center [NCGC] MLPCN Grant: DK058080 Assay Provider: R. Kip Guy, St. Jude Children's Research Hospital NCGC Assay Overview: Thyroid receptor (TR) regulates many homeostatic processes including basal metabolism, cardiovascular function, body weight, and lipid trafficking. TR modulators are potential therapeutics for obesity and hyperlipidemias but current thyroid analogs have undesirable side effects, particularly cardiac stimulation. This secondary assay characterized compounds identified in the qHTS for Inhibitors of the Interaction of Thyroid Hormone Receptor and Steroid Receptor Coregulator 2 (PubChem AID 1485) for selectivity against PPAR gamma. […] Small molecule inhibitors that block the interaction of PPAR and DRIP-2 are detected by a decrease in fluorescence polarization. […]
# NCGC Assay Protocol Summary: Twenty uL/well 2 uM PPAR gamma and 10 nM Tx-DRIP-2 peptide in protein buffer (20 mM TRIS, pH 7.5, 100 mM NaCl, 0.01% NP-40, 20 uM roziglitazone, and 4% DMSO) was dispensed into black solid 384-well plates (Costar 3710) using a Biomek FX (Beckman Coulter) liquid handling system. […] The plates were read by an Envision (Perkin Elmer) to detect Texas Red polarization of Tx-DRIP-2 (555 nm excitation and 632 nm emission).
# Sequence of Peroxisome proliferator-activated receptor gamma (Homo sapiens) (P37231 whole entry, looked up): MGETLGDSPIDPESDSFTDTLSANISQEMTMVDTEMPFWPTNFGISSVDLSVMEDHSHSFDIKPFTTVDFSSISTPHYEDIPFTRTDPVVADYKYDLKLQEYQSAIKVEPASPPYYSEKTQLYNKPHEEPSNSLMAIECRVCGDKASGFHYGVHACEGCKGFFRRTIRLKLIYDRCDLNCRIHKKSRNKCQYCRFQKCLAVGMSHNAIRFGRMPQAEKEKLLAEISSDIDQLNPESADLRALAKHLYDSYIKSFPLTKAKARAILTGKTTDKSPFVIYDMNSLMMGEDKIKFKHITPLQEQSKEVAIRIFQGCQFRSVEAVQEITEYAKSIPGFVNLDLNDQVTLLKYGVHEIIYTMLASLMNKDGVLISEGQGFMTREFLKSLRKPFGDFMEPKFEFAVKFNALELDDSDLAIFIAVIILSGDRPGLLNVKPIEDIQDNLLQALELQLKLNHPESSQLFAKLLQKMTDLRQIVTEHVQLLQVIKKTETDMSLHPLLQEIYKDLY
row,Structure (SMILES),outcome
1,O=C(COC(=O)c1cccc([N+](=O)[O-])c1)NC1C2CC3CC(C2)CC1C3 (stereo unspecified),inactive
